NS1 function inh: qHTS Assay for Inhibitors of Influenza NS1 Protein Function. hit rate 0.4% among 270,000. Potency, µM (titrated, usually from 46.1 µM); calls by dose curve; note: actives are rising curves; nearly all actives have a fitted effect of over 50% in size
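Recovery from NS1-induced slow growth read by OD600 in budding yeast switched to galactose assay medium (pH 6.0, -URA) at 1:100 dilution. Compound 23 nl per well; the matching strain lacking NS1 serves as control.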
Cycloheximide cs: Cycloheximide Counterscreen for Small Molecule Inhibitors of Shiga Toxin. AID 2314, 2010. cell reporter, cycloheximide protein synthesis inhibition counterscreen. max response, %. hit rate 12% among 300,000; in the data active = max response mostly above about 13%, no sharp cut-off; inactive = mostly below about 14%; note: read at 38.3 µM for the half of the compounds with a filed dose
Shiga toxin inh: A qHTS for Small Molecule Inhibitors of Shiga Toxin; Vero cells, Shiga toxin protein synthesis inhibition reporter; inhibition, % at 38.7 µM; hit rate 9.2% among 290,000; AID 2315, 2010; in the data active = inhibition mostly above about 28%, no sharp cut-off; inactive = mostly below about 43%
LmPK inhibitor: qHTS Assay for Inhibitors of Leishmania Mexicana Pyruvate Kinase (LmPK) | hit rate 0.37% among 290,000 | Potency, µM (titrated, usually from 57.5 µM), actives largely listed as inhibitors | purified LmPK, Kinase-Glo ATP luminescence, 1 h | AID 1721, 2009
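In 50 mM imidazole pH 7.2 with 7 mM MgCl2, LmPK (0.1 nM) turned over PEP (0.5 mM) and ADP (0.1 mM) for 1 h at room temperature. Luciferase read-out of ATP.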
FBPA Giardia inh: qHTS Assay for Inhibitors of Fructose-1,6-bisphosphate Aldolase from Giardia Lamblia; hit rate 0.71% among 290,000; AID 2451, 2010; purified Giardia FBPA; Potency, µM (doses to about 59.6 µM), actives largely listed as inhibitors; A8B2U2; note: nearly all actives have a fitted effect of over 55% in size
Target sequence (A8B2U2 whole entry, looked up): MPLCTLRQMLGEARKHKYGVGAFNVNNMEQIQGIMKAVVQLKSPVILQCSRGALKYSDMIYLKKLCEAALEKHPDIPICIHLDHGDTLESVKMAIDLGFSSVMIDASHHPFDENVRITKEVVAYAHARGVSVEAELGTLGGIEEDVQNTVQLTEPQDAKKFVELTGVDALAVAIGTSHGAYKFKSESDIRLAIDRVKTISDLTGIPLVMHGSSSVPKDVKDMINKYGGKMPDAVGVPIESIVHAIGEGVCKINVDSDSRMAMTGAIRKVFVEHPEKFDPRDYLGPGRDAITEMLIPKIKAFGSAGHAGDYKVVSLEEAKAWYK
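40 nM FBPA preincubated 10 min at RT with compound (up to 57.5 uM final), then substrate plus GAPDH/TPI/NAD/arsenate coupling and diaphorase/resazurin added. Fluorescence read after 20 min at RT, 525/598 nm.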
Of the large screens only hits and unclear results are named; the others gave an inactive call. Sampled rows, rich in hits. Any-hit rate of the full collection: about 14%. Unless noted, calls come from the whole dose curve; as a rule, active = well fitted curve in the direction sought with a large enough effect; inconclusive = small, poorly fitted or top-dose-only effect, or another doubt; inactive = no such curve, though single readings can be large; an effect the other way counts as inactive or inconclusive.

CCCCOC(=O)Nc1ccc(C)c(Cl)c1	Cycloheximide cs 33, Shiga toxin inh 57
O=C(Nc1cc2c(ccc3ccccc32)oc1=O)C1CCCCC1	none
Cc1cc2nc(CO)[nH]c2cc1C	none
Cc1ccc(NC(=O)CCNS(=O)(=O)c2ccc3[nH]c(=O)oc3c2)cc1F	FBPA Giardia inh inconclusive
Cc1ccc(C(=O)Nc2ccc3c(c2)OCO3)cc1Cl	Cycloheximide cs 51, Shiga toxin inh 168 (no result: FBPA Giardia inh)
COc1ccc(/C=C2\COc3ccccc3C2=O)cc1OC	Cycloheximide cs 45.3, Shiga toxin inh 65.3
Cc1ccc(CSc2ncn(-c3ccccc3)n2)cc1	Cycloheximide cs 36, Shiga toxin inh 86
CC(=O)Nc1ccc(NC(=O)CCCn2cnc3ccccc3c2=O)cc1	none
Cc1cn2nc(N)c3ccccc3c2n1	Cycloheximide cs 19
O=C(c1cc2ccccc2[nH]1)N1CCOCC1	Cycloheximide cs 19.2, Shiga toxin inh active
CCOc1ccc(OCc2ccc(C(=O)NC(C)C)o2)cc1	Cycloheximide cs 40, Shiga toxin inh 43
Nc1cccc(-n2cccc2)c1	none
O=C1C(Cl)=C(Nc2ccc(S(=O)(=O)Nc3ccccn3)cc2)C(=O)c2ccccc21	none (no result: Cycloheximide cs, Shiga toxin inh, LmPK inhibitor, FBPA Giardia inh)
Fc1cc(Br)ccc1NC(=S)NCCc1ccccc1	Cycloheximide cs 46.1, Shiga toxin inh 139.1
Cc1ccc(C(=O)N/N=C\c2ccc([N+](=O)[O-])s2)cn1	none
Cn1c(C(=O)Nc2ccc(Cl)cc2)cc2cc(Cl)ccc21	none
CCCNC(=O)c1oc2ccc3c(c2c1C)C(=O)CC(C)(C)O3	Cycloheximide cs 44, Shiga toxin inh 50
COc1ccccc1Nc1c2c(nc3ccccc13)CCC2	none
O=S(=O)(c1ccc2nc(-c3ccccc3)[nH]c2c1)N1CCN(c2ccc(Cl)cc2)CC1	none
O=C(CSc1nc2ccccc2o1)Nc1nc2ccc(Br)cc2s1	none
N#C/C(=C\c1ccccc1[N+](=O)[O-])C(=O)NCc1ccccc1	none
Cc1c(C)c2ccc(OCC(=O)N3CC[C@@]4(O)CCCC[C@H]4C3)c(C)c2oc1=O	none
O=C(COc1ccc(Cl)cc1)NCc1nnc(SCC(=O)N2CCCC2)o1	none (no result: NS1 function inh)
Cc1ccc2sc(NNC(=O)c3cc(=O)c4ccccc4o3)nc2c1C	Cycloheximide cs 15.6, Shiga toxin inh 43.6, FBPA Giardia inh 22.3µM
Cc1cccc2c3c([nH]c12)CCN(C)C3	none
Cc1noc(C)c1C(=O)Nc1nc2ccc(Cl)cc2s1	Cycloheximide cs 42, Shiga toxin inh 89 (no result: FBPA Giardia inh)
CCN(CC)CCn1c(NC(=O)c2ccccc2O)nc2ccccc21	Cycloheximide cs 26.1 (no result: Shiga toxin inh)
O=C(NCCc1ccncc1)Nc1ccccc1Cl	none
Cc1ccc(-n2c(O)c(/C=N/c3ncn[nH]3)c3ccccc3c2=O)cc1	none (no result: NS1 function inh)
O=C1C(=Cc2cccs2)C(=O)c2ccccc21	Cycloheximide cs 46, LmPK inhibitor 14µM, FBPA Giardia inh inconclusive
CCC(=O)c1cc2c(cc1NC(=O)c1ccccc1)OCCO2	none
Cc1noc(C(=O)Nc2ccc(F)cc2F)c1Cl	Cycloheximide cs 31.3
N#C/C(=C\C1=C(N2CCOCC2)C(=C/c2cccc([N+](=O)[O-])c2)/CC1)C(=O)Nc1ccccc1F	none
Cc1ccc(OP(=O)(Oc2ccc(C)cc2)N2C=Cc3ccccc3[C@H]2C#N)cc1	none (no result: Cycloheximide cs, Shiga toxin inh, LmPK inhibitor, FBPA Giardia inh)
CC(C)(C)c1ccc(C(=O)NCC(=O)N2CCCCCC2)cc1	none
Cc1ccc(C(=O)NC(=S)Nc2cc(-c3nc4ccccc4s3)ccc2C)cc1	Cycloheximide cs 65, Shiga toxin inh 117
Cc1ccccc1-c1cc(=O)c2c(O)cccc2o1	Cycloheximide cs 22, Shiga toxin inh 28
CC(=O)Nc1ccc(-c2ccccc2)s1	none
Cc1nnc(SCC(=O)Nc2ccc(-c3nc4ccccc4s3)cc2)s1	Cycloheximide cs 65.0, Shiga toxin inh 38.2
CCCCc1c(C)c2ccc(OC)c(/C(C)=N\O)c2oc1=O	Cycloheximide cs 18.8
Cc1ccc(-c2csc(NC(=S)NC(=O)/C=C/c3ccco3)n2)cc1	none (no result: FBPA Giardia inh)
CCN1CCN(CCC(=O)Nc2cccc(C)c2)CC1	FBPA Giardia inh inconclusive
COC(=O)c1cc(C(=O)Nc2nc3ccccc3[nH]2)cc([N+](=O)[O-])c1	Shiga toxin inh 48.5, FBPA Giardia inh inconclusive
COc1ccc(OCc2cc(C(=O)N3CCN(C4CCCC4)CC3)no2)c(Cl)c1	Cycloheximide cs 42.0, Shiga toxin inh 76.7 (no result: FBPA Giardia inh)
COc1cccc(CN2CCN(CC(=O)NCCc3ccccc3)CC2)c1	none
C[C@@H]1O[C@@H](O[C@H]2CC[C@@H](O[C@H]3[C@H](O)C[C@H](c4ccc5c(c4O)C(=O)C4=C(C5=O)[C@@]5(O)C(=O)C[C@](C)(O[C@H]6CC[C@H](O[C@H]7C=CC(=O)[C@H](C)O7)[C@H](C)O6)C[C@@]5(O)C=C4)O[C@@H]3C)O[C@H]2C)C=CC1=O	FBPA Giardia inh 7.06µM (no result: NS1 function inh, LmPK inhibitor)
COC(=O)c1ccc(COC(=O)CCC(=O)c2cccs2)cc1	Cycloheximide cs 62, Shiga toxin inh 121
O=C(Nc1ccc2c(c1)OCO2)N1CCOCC1	Cycloheximide cs 35.6, Shiga toxin inh 65.9
Cc1ccc(OC(=O)c2cccc(S(=O)(=O)N(C)C)c2)c(-n2nc3ccccc3n2)c1	Cycloheximide cs 63.8, Shiga toxin inh 72.6
O=C(Nc1ccncc1)Nc1ccc(F)c(Cl)c1	none
Nc1c(C(=O)c2ccc(Cl)cc2)sc2nc3c(cc12)CCC3	Cycloheximide cs 32
O=C(COc1ccccc1Cl)NC(=S)Nc1cccc(NC(=O)c2ccccc2Cl)c1	none
CC(C)(C)c1ccc(-c2noc(CCC(N)=O)n2)cc1	Cycloheximide cs 35, Shiga toxin inh 72
C#CCOC(=O)/C(=C/C=C/c1ccccc1)NC(=O)c1ccccc1	none
CC(C)(C)c1ccc(C(=O)NC(=S)NNC(=O)COc2ccccc2)cc1	Cycloheximide cs 17 (no result: FBPA Giardia inh)
COc1ccc(CNC(=O)Cn2nc(C)n3cccc3c2=O)cc1	none

Source: PubChem
